This is an account of results in PubChem BioAssay (NCATS).

Assay [1] has as its target Methanococcus maripaludis chaperonin (MmCpn) (UniProt Q6LX38). Nature of the assay: High-Throughput Screening for Modulators of Cytosolic Chaperonin Activity: MmCpn Primary Screen (AID 488978).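 Further: 50 nM MmCpn enzyme hydrolysing 30 µM ATP at 37 °C; 0% is about no effect.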 Summed up: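 Measures ATPase turnover of the M. maripaludis chaperonin (50 nM final) against 30 uM ATP over 10 min at 37C, with compound added 5 min beforehand at room temperature. ADP is quantified by HTRF immunodetection.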

Assay [2] has as its target Transient receptor potential cation channel subfamily V member 1 (Homo sapiens) (UniProt Q8NER1). Nature of the assay: HTS Assay for Compounds that Act as Enhancers of the Vanilloid Receptor 1 (AID 488979). Further: 0% is about no effect. Summed up: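 TRPV1-expressing cells loaded with Fluo-8 calcium dye; compounds added and calcium influx read kinetically for 3 min (agonist phase), then capsaicin at EC20 added and read 2 min more for enhancement. Fluorescence ex 480/em 520 nm.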

The target in assay [3] is Thyrotropin receptor (Homo sapiens) (UniProt P16473). Nature of the assay: qHTS Assay for Antagonists of the Thyroid Stimulating Hormone Receptor (AID 488980). Further: series mostly up to about 58 µM; 0% is about no effect. Summed up: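 Cells expressing human TSHR (HEK293) are dispensed in HBSS/HEPES containing 70 uM RO 20-1724, compound is added, then TSH at EC80 (4 nM final). Antibody in lysis buffer follows, 30 minutes at room temperature before HTRF detection.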
Thyrotropin receptor (Homo sapiens), sequence (P16473 whole entry, looked up): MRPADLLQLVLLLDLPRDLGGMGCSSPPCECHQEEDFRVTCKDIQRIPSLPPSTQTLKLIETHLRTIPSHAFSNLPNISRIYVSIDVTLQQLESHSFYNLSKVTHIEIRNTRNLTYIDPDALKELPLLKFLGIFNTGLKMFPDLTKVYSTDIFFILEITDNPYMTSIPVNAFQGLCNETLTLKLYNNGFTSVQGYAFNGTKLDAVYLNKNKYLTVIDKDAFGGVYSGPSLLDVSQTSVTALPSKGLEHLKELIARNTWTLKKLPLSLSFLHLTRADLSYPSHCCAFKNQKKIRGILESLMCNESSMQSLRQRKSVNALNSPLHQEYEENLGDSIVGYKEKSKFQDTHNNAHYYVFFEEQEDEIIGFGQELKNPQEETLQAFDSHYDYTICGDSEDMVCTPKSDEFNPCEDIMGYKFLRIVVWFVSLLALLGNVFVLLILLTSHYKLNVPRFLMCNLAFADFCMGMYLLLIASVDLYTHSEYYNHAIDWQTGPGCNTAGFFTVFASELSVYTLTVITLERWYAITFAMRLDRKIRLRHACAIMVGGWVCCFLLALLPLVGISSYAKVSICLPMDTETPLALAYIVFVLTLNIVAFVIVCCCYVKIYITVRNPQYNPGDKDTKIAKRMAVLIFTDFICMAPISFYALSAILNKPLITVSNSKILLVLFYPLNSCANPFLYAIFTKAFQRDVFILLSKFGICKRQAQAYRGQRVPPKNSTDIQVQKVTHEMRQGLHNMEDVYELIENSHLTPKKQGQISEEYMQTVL
A general note: qHTS replaces the single test concentration by a dilution series.

Assay [4] deals with D(1A) dopamine receptor (Homo sapiens) (UniProt P21728). The assay is described as follows: HTS Assay for Allosteric Agonists of the Human D1 Dopamine Receptor: Primary Screen for Agonists (AID 488981). Further: 0% is about no effect. Summed up: (§1)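 Tetracycline-induced HEK293 T-REx cells force-coupled to calcium signalling were incubated overnight at 30 C and dye-loaded at room temperature. Calcium flux over 180 s after compound addition flagged agonists; a further 180 s read after EC20 dopamine flagged potentiators.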
D(1A) dopamine receptor (Homo sapiens), sequence (P21728 whole entry, looked up): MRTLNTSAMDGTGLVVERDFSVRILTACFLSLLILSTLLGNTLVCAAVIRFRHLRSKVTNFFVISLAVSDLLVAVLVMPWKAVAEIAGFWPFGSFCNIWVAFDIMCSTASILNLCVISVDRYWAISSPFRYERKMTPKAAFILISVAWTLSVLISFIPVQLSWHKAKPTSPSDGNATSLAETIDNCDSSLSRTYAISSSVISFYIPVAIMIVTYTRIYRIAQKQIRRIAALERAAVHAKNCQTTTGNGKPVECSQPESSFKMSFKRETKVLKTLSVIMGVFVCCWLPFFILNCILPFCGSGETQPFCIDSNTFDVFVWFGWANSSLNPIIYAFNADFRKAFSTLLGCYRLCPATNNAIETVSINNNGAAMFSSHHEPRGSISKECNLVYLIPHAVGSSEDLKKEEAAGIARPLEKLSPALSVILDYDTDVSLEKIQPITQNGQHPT

The target is the same in assay [5]. The assay is described as follows: HTS Assay for Allosteric Agonists of the Human D1 Dopamine Receptor: Primary Screen for Potentiators (AID 488982). Further: 0% is about no effect. Summed up: as §1
Assay [6] can be described thus: Validation screen for small molecules that induce genotoxicity in human embryonic kidney (HEK293T) cells expressing luciferase-tagged ELG1 (AID 493106). Further: potency means the concentration at half of the fitted maximal effect. The method, boiled down: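 ELG1-luciferase reporter readout (ONE-Glo, 30 min, room temperature) after 16 hr compound treatment at 37 °C of HEK293T cells at 2,000 per well. Rising luminescence flags genotoxic stress.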

Assay [7] concerns the target ATPase family AAA domain-containing protein 5 (Homo sapiens) (UniProt Q96QE3). Nature of the assay: Validation screen for small molecules that inhibit ELG1-dependent DNA repair in human embryonic kidney (HEK293T) cells expressing luciferase-tagged ELG1 (AID 493107).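 Further: series mostly up to about 46 µM; on the % scale 0 is the no-effect control and ±100 the full control effect; inhibitors lower the ELG1-luciferase luminescence signal; nearly all actives have a fitted effect of over 70% in size.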 The method, boiled down:
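Luciferase read-out, ONE-Glo, 30 min at room temperature, follows 16 h co-exposure at 37 C of compound and the DNA-damaging agent 5-fluorouridine. Cells: HEK293T with ELG1-luciferase fusion, 2,000 per well, DMSO as vehicle.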

The target in assay [8] is Thyrotropin-releasing hormone receptor (Homo sapiens) (UniProt P34981). The assay is described as follows: qHTS for Small Molecule Agonists and Allosteric Enhancers of Human TRH Receptor: Validation Screen for Agonists (AID 493127;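 active means calcium activation more than 3 SD above the typical response in the agonist read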;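 further: intracellular calcium rise by fluo-8 fluorescence before TRH EC20 addition; 0% is about no effect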). Conditions: TRH receptor agonist cell assay; at 2 µM; stronger effect = higher value. The method, boiled down: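 Compound-evoked intracellular calcium release in fluo-8-loaded TRHR cells, read kinetically on FDSS (Ex 480/Em 530, 1 s/cycle) after 23 nL pintool transfer. Agonist phase preceded 10 nM TRH EC20 addition.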
Thyrotropin-releasing hormone receptor (Homo sapiens), sequence (P34981 whole entry, looked up): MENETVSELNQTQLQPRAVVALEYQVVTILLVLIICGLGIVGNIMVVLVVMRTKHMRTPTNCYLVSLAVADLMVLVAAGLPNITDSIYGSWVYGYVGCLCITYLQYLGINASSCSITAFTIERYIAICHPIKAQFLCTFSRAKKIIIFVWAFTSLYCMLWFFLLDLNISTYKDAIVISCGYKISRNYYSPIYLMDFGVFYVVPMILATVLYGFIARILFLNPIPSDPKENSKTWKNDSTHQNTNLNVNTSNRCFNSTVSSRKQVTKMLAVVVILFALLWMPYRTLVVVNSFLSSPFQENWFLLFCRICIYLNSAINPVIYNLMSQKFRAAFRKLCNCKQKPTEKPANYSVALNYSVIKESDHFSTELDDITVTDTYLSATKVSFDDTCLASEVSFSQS

Assay [9] is described as follows: Nrf2 qHTS screen for inhibitors: Validation (AID 493153; active means well fitted inhibition curve with a large enough effect in the main read-out, with a control signal flat, not every such curve was filed as active). The note with it: Potency: luciferase luminescence; viability change: measured here: cytotoxicity max response. Summed up: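 Concentration-response on A549 ARE_Fluc reporter cells exposed 18-24 h at 37 C, 5% CO2. Cytotoxicity read first by CellTiter-Fluor fluorescence (Ex 405/Em 525), then Nrf2 inhibition by BugLite luminescence after 15 min.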

Assay [10] can be described thus: qHTS for Inhibitors of Cell Surface uPA Generation: Validation Assay (AID 493164).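 Further: RAW 264.7 macrophage cells exposed to compound for 18 h; 0% is about no effect.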 The method, boiled down: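 ATP-Lite luminescence read-out: ATP remains high when uPA activity-dependent LF translocation into the cytoplasm is blocked. RAW 264.7 cells, 18 h compound exposure at 37 C; 7-point titration, 2.45 nM to 38.3 uM final.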
Assay [11] concerns the target Galactokinase (Homo sapiens) (UniProt P51570). Nature of the assay: qHTS Validation Assay for Inhibitors of Human Galactokinase (GALK) (AID 493189). Further: potency means the concentration at half of the fitted maximal effect. The method, boiled down:
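Compounds were pin-transferred into ATP buffer, then GALK-galactose mix was added (final 5 nM enzyme, 100 uM galactose, 35 uM ATP). After 1 h at room temperature, remaining ATP was measured luminescently.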

Assay [12] is described as follows: Validation screen for small molecules that induce DNA re-replication in SW480 colon adenocarcinoma cells (AID 504364). Further: potency means the concentration at half of the fitted maximal effect. Summed up: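 Image-based DNA content read-out: Hoechst stain 40 min, total nuclear fluorescence intensity (ex 405 nm, em 500-530 nm) after 48 h compound exposure of 250 SW480 cells/well at 37 C, 5% CO2, versus DMSO vehicle.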
Assay [13] has as its target Phosphoglycerate kinase, glycosomal (Trypanosoma brucei brucei) (UniProt P07378). The assay is described as follows: qHTS Validation Assay to Find Inhibitors of Phosphoglycerate Kinase (AID 504547).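 Further: control wells lack PGK and mark full inhibition.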 The method, boiled down:
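In TEA buffer (100mM, pH 7.6) containing 5mM MgCl2 and 0.01% Tween-20, the GAPDH-coupled PGK reaction proceeded for 60 minutes at room temperature before a single luminescence reading using Kinase-Glo Plus.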

Assay [14] concerns the target phosphoglycerate mutase (Leishmania major) (UniProt Q4Q090). The assay is described as follows: qHTS Validation Assay to Find Inhibitors of Phosphoglycerate Mutase (AID 504548). Further: series mostly up to about 58 µM; on the % scale 0 is the no-effect control and ±100 the full control effect. The note with it: Potency: inhibition qHTS. The method, boiled down: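 Lm PGAM 1.25nM final; 100 mM TEA pH 7.6, 5 mM MgCl2, 0.01% Tween-20; 45 min RT; Kinase-GloPlus, 10 min; end-point luminescence. Enzyme-free wells as negative controls.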

The target of assay [15] is Ubiquitin carboxyl-terminal hydrolase 1 (Homo sapiens) (UniProt O94782). The assay is described as follows: Inhibitors of USP1/UAF1: Pilot qHTS (AID 504865). Further: nearly all actives have a fitted effect of over 35% in size. Further: potency means the concentration at half of the fitted maximal effect. The method, boiled down:
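Kinetic fluorescence assay: 1nM USP1/UAF1, 15 min compound preincubation, then 150nM Ub-Rho; 480/540 nm.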

A short description of assay [16]: qHTS for Inhibitors of ATXN expression: Validation of Cytotoxic Assay (AID 588349). Further: on the % scale 0 is the no-effect control and ±100 the full control effect. The method, boiled down: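 Cytotoxicity counter-screen: ATP-based luminescent viability (CellTiter Glo) after 72 hr exposure of HEK293 cells to a compound titration at 37 degrees C.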
For assay [17], the target named is Peptidyl-prolyl cis-trans isomerase NIMA-interacting 1 (Homo sapiens) (UniProt Q13526). Nature of the assay: qHTS Validation Assay to Find Inhibitors of Pin1 (AID 504536; active means well fitted inhibition curve with a large enough effect in the polarisation, with a control signal flat, not every such curve was filed as active; the % refers to the polarisation;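 further: 0% = full Pin1 enzyme wells and -100% = no-enzyme wells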). The method, boiled down: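 Fluorescence polarization competition: compounds (titration) displace HiFluor-488-labeled Pin1-1b peptide from Pin1 (0.3 uM final) in pH 7.5 HEPES buffer with DTT, 10 min at room temperature; %Activity normalized to no-enzyme wells, curves fitted.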
Peptidyl-prolyl cis-trans isomerase NIMA-interacting 1 (Homo sapiens), sequence (Q13526 whole entry, looked up): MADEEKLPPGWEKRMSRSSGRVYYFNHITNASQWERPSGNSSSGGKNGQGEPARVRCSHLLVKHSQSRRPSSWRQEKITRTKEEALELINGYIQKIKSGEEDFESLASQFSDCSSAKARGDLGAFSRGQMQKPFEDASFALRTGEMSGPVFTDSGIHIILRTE

Assay [18] addresses D(1A) dopamine receptor (Homo sapiens) (UniProt P21728). Nature of the assay: HTS Assay for Allosteric Agonists of the Human D1 Dopamine Receptor: Primary Screen for Antagonists (AID 488983).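 Further: calcium flux response to an EC80 dopamine challenge measured with no-wash dye; nearly all actives have a fitted effect of over 65% in size.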 Further: potency means the concentration at half of the fitted maximal effect. Summed up: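 Calcium-flux read-out in inducible HEK293 T-REx cells expressing D1, dye-loaded 30–90 min at room temperature. Kinetic reads: 180 s after compound (agonist phase), then 180 s after an EC80 dopamine challenge.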

Several values for one entry are separate records, joined by “and”; a condition that tells them apart may be missing. Equal entries are not always repeated. Inconclusive results are not listed. Activity calls are given as the source filed them. Unless noted, the call rests on the fitted dose curve; in most records, active means well fitted curve in the direction sought with a large enough effect; inconclusive means small, poorly fitted or top-dose-only effect, or another doubt; inactive means no such curve, though single readings can be large; an effect the other way counts as inactive or inconclusive.

Methanococcus maripaludis chaperonin (MmCpn), sequence (Q6LX38 1-543): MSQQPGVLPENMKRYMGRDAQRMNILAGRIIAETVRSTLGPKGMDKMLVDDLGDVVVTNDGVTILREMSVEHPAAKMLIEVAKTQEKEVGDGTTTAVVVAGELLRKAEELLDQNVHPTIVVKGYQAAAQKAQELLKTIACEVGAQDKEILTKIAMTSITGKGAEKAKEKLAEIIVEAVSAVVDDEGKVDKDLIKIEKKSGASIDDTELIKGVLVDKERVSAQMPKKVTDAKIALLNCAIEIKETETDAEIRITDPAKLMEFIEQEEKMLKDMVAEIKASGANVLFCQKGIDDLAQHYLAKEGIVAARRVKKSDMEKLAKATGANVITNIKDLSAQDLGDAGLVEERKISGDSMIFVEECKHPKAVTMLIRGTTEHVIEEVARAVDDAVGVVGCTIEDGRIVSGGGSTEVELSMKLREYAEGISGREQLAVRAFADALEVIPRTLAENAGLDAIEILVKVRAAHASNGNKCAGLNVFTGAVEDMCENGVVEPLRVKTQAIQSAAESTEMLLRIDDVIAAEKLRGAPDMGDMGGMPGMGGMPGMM
Galactokinase (Homo sapiens), sequence (P51570 whole entry, looked up): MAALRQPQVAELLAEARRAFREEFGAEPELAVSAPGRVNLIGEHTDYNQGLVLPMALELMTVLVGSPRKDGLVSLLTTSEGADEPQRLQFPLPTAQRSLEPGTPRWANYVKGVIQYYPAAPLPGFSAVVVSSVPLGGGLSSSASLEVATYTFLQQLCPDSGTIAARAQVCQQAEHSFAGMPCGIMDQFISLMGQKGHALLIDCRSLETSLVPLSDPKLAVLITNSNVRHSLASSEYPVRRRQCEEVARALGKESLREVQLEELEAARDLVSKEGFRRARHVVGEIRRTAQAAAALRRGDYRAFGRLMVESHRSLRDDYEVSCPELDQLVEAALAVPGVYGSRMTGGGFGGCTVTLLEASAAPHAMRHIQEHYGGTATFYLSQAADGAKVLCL
Ubiquitin carboxyl-terminal hydrolase 1 (Homo sapiens), sequence (O94782 whole entry, looked up): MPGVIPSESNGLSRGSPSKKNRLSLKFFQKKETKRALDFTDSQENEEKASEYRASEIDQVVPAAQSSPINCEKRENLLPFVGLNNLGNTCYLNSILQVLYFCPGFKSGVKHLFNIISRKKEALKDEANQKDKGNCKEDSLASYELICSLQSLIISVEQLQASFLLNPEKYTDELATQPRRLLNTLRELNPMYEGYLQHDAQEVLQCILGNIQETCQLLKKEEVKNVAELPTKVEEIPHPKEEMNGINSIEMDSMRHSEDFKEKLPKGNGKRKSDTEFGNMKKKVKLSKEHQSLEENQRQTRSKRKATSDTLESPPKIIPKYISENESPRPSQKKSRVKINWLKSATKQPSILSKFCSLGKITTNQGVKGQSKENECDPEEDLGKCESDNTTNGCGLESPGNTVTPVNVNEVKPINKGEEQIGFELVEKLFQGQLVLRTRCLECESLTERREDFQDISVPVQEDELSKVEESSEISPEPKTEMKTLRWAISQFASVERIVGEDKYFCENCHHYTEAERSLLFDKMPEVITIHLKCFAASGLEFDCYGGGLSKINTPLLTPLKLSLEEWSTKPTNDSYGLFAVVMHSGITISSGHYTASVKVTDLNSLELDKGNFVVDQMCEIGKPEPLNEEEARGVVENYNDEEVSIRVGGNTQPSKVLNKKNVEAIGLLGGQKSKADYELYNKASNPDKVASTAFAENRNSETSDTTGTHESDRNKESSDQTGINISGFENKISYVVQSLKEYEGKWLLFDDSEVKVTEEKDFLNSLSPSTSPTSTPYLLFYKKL
phosphoglycerate mutase (Leishmania major), sequence (Q4Q090 1-553): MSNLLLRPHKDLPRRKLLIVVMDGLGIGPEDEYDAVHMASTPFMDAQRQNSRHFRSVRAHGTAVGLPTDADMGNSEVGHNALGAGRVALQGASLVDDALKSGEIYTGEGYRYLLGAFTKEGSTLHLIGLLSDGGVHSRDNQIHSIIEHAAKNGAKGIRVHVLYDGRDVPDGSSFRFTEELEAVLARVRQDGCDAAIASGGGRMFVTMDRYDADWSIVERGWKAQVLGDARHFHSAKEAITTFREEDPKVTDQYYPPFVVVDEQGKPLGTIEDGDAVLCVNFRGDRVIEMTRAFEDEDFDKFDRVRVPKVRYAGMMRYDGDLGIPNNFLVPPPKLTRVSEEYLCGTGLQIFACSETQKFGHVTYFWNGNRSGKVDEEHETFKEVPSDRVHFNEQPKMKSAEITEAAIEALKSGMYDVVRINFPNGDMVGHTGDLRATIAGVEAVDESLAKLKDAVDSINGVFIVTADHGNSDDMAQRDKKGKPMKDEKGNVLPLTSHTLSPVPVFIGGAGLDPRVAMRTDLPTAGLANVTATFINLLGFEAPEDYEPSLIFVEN
Phosphoglycerate kinase, glycosomal (Trypanosoma brucei brucei), sequence (P07378 whole entry, looked up): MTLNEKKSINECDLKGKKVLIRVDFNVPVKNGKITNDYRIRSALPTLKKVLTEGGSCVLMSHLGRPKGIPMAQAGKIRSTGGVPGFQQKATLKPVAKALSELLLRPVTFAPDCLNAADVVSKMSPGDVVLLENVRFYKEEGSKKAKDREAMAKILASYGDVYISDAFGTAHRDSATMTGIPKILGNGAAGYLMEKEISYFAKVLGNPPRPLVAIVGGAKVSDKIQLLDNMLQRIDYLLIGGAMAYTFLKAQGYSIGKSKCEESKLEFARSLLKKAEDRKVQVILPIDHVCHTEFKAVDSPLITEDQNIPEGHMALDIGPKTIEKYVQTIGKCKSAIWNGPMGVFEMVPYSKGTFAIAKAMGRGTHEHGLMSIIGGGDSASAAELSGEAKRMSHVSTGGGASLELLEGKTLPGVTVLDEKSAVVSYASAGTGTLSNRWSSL

In the case of `NCCCCC(=O)O`, the outcome in assay [1], in [2], in [3] and in [10] was inactive. In addition, the Potency result in assay [4], in assay [5], in assay [6], in assay [7], in assay [9] and in [11] was “inactive” throughout. Further, the Potency result in assay [12], in assay [13], in assay [14], in [15] and in assay [16] was “inactive” each time. For the same compound, the activation in [8] was -0.25% (inactive). Further, the viability change in assay [9] was 11.5%.
As to `COc1ccc(/C=C/C(=O)Nc2ccccc2C(=O)O)cc1OC`, the call in assay [1], in [2], in assay [3] and in assay [10] was inactive. The Potency entry in [4], in [5], in assay [11], in [12], in assay [13] and in assay [14] was “inactive” each time. Besides, the Potency result in [16] is “inactive”. The Potency in assay [6] is 1.64 µM (active). For the same compound, in assay [8], the activation is -5.44% (inactive).
For `Clc1ccc(N2CCN(Cc3c[nH]c4ncccc34)CC2)cc1`, the call in [1], in assay [2], in assay [3] and in [10] was inactive. In addition, the Potency entry in assay [4], in assay [5], in assay [6], in assay [9], in assay [11] and in assay [12] was “inactive” each time. Further, the Potency result in [17], in assay [13], in assay [14] and in [16] was “inactive” in each case. Also, the activation in assay [8] was 2.19% (inactive). In addition, the viability change in [9] was -2.66%. The Potency in [15] was 50.1 µM (active).
Consider `O=C(O)CC[C@@H](C(=O)O)N1C(=O)c2ccccc2C1=O`, for which the compound was classed as inactive in assay [1], in assay [2], in assay [3] and in assay [10]. Moreover, the Potency result in [4], in assay [6], in assay [7], in assay [9], in [11] and in assay [12] was “inactive” throughout. The Potency result in [17], in assay [13], in assay [14], in [15] and in assay [16] was “inactive” in each case. Further, the activation in [8] was 0.125% (inactive). The viability change in [9] is 9.01%.
`C#CCN1C(C)=C(C(=O)OC)C(c2cccc([N+](=O)[O-])c2)C(C(=O)OCC)=C1C` (configuration not stated): the compound was classed as inactive in [1], in assay [2], in assay [3] and in [10]. For the same compound, the Potency result in [4], in assay [18], in assay [6], in [9], in [11] and in assay [12] was “inactive” in each case. The Potency entry in assay [17], in assay [13] and in assay [16] was “inactive” each time. Moreover, the activation in assay [8] was -10.2% (inactive). In addition, the viability change in [9] was -0.517%.
Consider `O=C1C(SCCO)=C(SCCO)C(=O)c2ccccc21`, for which the compound was classed as inactive in [1], in [2], in assay [3] and in assay [10]. In addition, the Potency entry in assay [4], in assay [6] and in assay [14] was “inactive” each time. Besides, the Potency is 11.2 µM (active) in [18], 25.1 µM (active) in [11] and 15.8 µM (active) in [15]. Moreover, the activation in [8] is -3.25% (inactive).
`O=C(Nc1cccc(C(=O)Nc2ccc(S(=O)(=O)O)c3cc(S(=O)(=O)O)cc(S(=O)(=O)O)c23)c1)Nc1cccc(C(=O)Nc2ccc(S(=O)(=O)O)c3cc(S(=O)(=O)O)cc(S(=O)(=O)O)c23)c1`: the call in assay [1], in [2], in assay [3] and in assay [10] was inactive. The Potency result in [4], in assay [6], in assay [7], in assay [11], in assay [12] and in assay [16] was “inactive” in each case. In addition, the activation in assay [8] is 0.875% (inactive). Besides, the Potency in assay [15] was 28.2 µM (active) and 12.6 µM (active).
`COc1ccccc1N1CCN(CCCCNS(=O)(=O)c2cccc3c(N(C)C)cccc23)CC1`: the outcome in assay [1], in assay [2], in assay [3] and in assay [10] was inactive. The Potency entry in assay [4], in assay [5], in [6], in [11], in [13] and in assay [14] was “inactive” throughout. For the same compound, in assay [15], the Potency result is “inactive”. Further, the Potency in assay [18] is 2 µM (active); in assay [12], 14.6 µM (active). Also, the activation in assay [8] was -3.25% (inactive).
Take `CCN1/C(=C/C(C)=O)Sc2ccc(OC)cc21`: the call in [1], in assay [2], in [3] and in [10] was inactive. Further, the Potency result in assay [4], in assay [5], in assay [6], in [9], in assay [11] and in assay [12] was “inactive” in each case. Moreover, the Potency entry in [13], in assay [14], in assay [15] and in [16] was “inactive” each time. Further, the activation in [8] is -4.31% (inactive). Moreover, in assay [9], the viability change is -5.53%.
